# Measurements taken from publication PMC4336329 (PLoS ONE, 2015).
# The whole screen tested about 310,000 compounds, of which about 14,000 (4.5%) showed an effect of 50% or more. Effects have a minus sign here. What follows is part of a selection rich in strong results, with near analogues and random picks from the rest.
# Target: human ether-à-go-go-related gene (hERG) potassium channel (human, UniProt Q12809)
# Assay: primary screen, population patch clamp on CHO cells stably expressing hERG; higher = less effect of the substance
# 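Further: peak tail current of the secondary pulse compared with the same well before compound.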
# Chain of human ether-à-go-go-related gene (hERG) potassium channel (Q12809 whole entry, looked up): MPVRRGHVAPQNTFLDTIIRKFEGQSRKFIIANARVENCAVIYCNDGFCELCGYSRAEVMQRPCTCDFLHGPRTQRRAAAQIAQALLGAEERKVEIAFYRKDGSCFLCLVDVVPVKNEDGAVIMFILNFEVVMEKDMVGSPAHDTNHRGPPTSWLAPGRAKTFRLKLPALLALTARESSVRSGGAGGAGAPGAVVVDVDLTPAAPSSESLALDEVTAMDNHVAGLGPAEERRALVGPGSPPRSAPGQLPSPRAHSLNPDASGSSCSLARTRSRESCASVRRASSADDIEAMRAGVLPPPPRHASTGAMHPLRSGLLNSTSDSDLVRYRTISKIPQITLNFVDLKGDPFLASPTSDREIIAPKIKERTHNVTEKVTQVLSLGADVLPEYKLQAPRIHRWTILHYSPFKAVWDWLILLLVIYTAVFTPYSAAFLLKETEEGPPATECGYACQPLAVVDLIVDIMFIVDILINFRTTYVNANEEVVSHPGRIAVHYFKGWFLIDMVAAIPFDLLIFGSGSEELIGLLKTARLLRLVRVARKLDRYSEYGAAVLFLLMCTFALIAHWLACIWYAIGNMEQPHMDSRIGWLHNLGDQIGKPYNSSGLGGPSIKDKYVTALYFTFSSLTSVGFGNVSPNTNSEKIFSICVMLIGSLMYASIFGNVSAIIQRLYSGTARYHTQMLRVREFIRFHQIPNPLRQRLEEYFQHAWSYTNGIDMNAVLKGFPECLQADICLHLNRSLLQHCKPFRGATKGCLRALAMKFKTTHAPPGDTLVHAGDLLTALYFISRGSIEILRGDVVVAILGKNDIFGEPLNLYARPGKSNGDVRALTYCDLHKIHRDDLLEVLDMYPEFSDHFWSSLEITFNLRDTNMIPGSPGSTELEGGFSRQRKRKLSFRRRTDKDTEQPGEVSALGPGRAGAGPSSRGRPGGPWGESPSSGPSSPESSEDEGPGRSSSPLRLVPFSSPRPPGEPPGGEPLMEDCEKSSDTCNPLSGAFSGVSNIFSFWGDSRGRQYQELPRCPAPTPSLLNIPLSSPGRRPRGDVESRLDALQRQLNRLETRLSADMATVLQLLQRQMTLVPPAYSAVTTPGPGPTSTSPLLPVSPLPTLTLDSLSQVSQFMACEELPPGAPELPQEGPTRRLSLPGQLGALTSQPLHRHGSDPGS
row,Structure (SMILES),"hERG current change (%, negative = inhibition) at 10uM"
1,Cc1cccc(NC(=S)NC2CC3CCCC(C2)N3Cc2ccccc2)c1C (stereo not drawn),-10.4%
2,C=CCn1c(O)c(C(CC)=NCc2cc(OC)cc(OC)c2)c(=O)[nH]c1=O,-59%
3,O=C(O)c1cccc(Nc2ncnc3ccccc23)c1,17.3%
4,Cc1cccc(COc2ccc(/C=N/NC(=O)c3nnn(-c4nonc4N)c3C)cc2)c1,15.3%
5,CCC1CCCCN1C(=O)c1cc(COc2ccc3ncccc3c2)on1 (stereo not drawn),0.129%
6,CN1CCN(c2ccc(S(=O)(=O)N3CCOCC3)cc2NC(=O)CC(C)(C)C)CC1,8.55%
7,CC(OC(=O)C1CC(=O)N(Cc2ccco2)C1)C(=O)Nc1ccccc1[N+](=O)[O-] (stereo not drawn),-19.1%
8,COc1ccc(OC)c(NC(=O)c2ccccc2N(C)S(=O)(=O)c2ccc(C)cc2)c1,-9.39%
9,N#Cc1nc(-c2ccccc2F)oc1NCc1cccc2c1OCO2,-24.9%
10,COc1ccc(-n2c(CN3CCN(Cc4ccccc4)CC3)nc3ccc([N+](=O)[O-])cc3c2=O)c(OC)c1,-51.1%
11,Cc1ccc(-n2nc(C)c(/C=N/NC(=O)c3cccs3)c2Cl)cc1,5.12%
12,Cc1cc(C)n(-c2nc(NCCN(C)C)c3c4c(sc3n2)CCCC4)n1,-16.3%
13,CC(C)N(Cc1nc(-c2ccccc2)no1)C(=O)c1ccc(Br)o1,-18.8%
14,CCc1ccc(C(=O)NNC(=O)CCc2nc3ccccc3c(=O)[nH]2)cc1,-7.54%
15,CCN(Cc1ccncc1)Cc1ccc(Br)cc1.O=C(O)C(=O)O,-5.38%
16,Cc1ccccc1S(=O)(=O)Cc1ccc(C(=O)NCCN(CC(C)C)CC(C)C)o1,-43.6%
17,CSc1ccccc1OCc1cc(C(=O)N2CCN(C3CCCC3)C(=O)C2)no1,-34.8%
18,OCC1(Cc2ccccc2Cl)CCN(C/C=C/c2ccccc2)CC1,-68.4%
19,Cc1cccc(NC(=O)CC2(CC(=O)O)CCCC2)c1,24.6%
20,CO/N=C/NC(=O)Cc1cn(-c2ncc(C(F)(F)F)cc2Cl)c2ccccc12,3.84%
21,Cc1ccc(Nc2nc(N)nc(CSC(=S)N3CCN(c4ccccc4)CC3)n2)cc1,8.32%
22,COc1ccc(C(=O)Cn2nnc(-c3ccccc3NC(=O)C3CCCCC3)n2)cc1,2.23%
23,CCOc1ccc(NC(=O)CN(C)C(=O)Cc2ccsc2)cc1OCC,-11.2%
24,COc1ccc(S(=O)(=O)N(CC(=O)NCc2cccnc2)Cc2ccccc2)cc1,-76.5%
25,CN(CC(=O)N1CCc2ccccc21)S(=O)(=O)c1ccc(Cl)cc1,-51.2%
26,Cc1cc(Nc2ccccc2C(=O)O)n(-c2ccc([N+](=O)[O-])cc2)n1,4.19%
27,CCn1c(SCC(=O)Nc2ccc(C(C)=O)cc2)nc2c([nH]c3ccccc32)c1=O,5.85%
28,COc1cc2c(cc1OC)C(c1ccccc1)N(C(=O)c1cccc(S(C)(=O)=O)c1)CC2 (stereo not drawn),-24%
29,Cc1ccc(-n2c(SCC(=O)Nc3nccs3)nc3c(c2=O)SCC3)cc1,0.0407%
30,O=C(CNC(=O)Cc1ccc(Cl)cc1)NCC(=O)N1CCCCC1,17.9%
